PINK1 modulator: changes PINK1 expression. PINK1 immunofluorescence, high-content cytometry, 24 h. Potency, µM (top dose mostly 76.6 µM), inactives show at the highest dose activation (PINK1 increase), hits mostly activators. actives 0.2% (n = 410,000). AID 624263; active = well fitted activation curve with a large enough effect; inconclusive = small, poorly fitted or top-dose-only effect; cell line not stated here; also: potency is read from the fitted curve at half-maximal effect; % of control where 0% means no effect; nearly all actives have a fitted effect of over 65% in size
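Readout is PINK1 immunofluorescence, quantified alongside mitochondrial, cell and nuclear markers by laser-scanning microplate cytometry. Cells from a stable line were exposed to compound titrations (5 concentrations) for 24 hours, with CCCP controls.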
TCR act: activates T cell receptor signaling | primary human leukocytes, anti-CD3, IL-2 HTRF, 48 h | Potency, µM (highest dose often 9.22 µM), inactives show at the top dose activation of IL-2 secretion, hits mostly activators | 330,000 tested, under 10 active | AID 504894; also: % of control where 0% means no effect
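Primary human leukocytes were stimulated with a-CD3 beads plus compounds for 48 hr without co-stimulation; secreted IL-2 was quantified by HTRF using a-IL-2-K (europium cryptate) and a-IL-2-d2, excited at 320nm with acceptor emission read at 665nm.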
Akt phos inh: blocks phosphorylation of Akt | activity change, % for hits at 50 µM | AID 651550 | Neuro2A IGF-stimulated pAkt S473 HTRF, 20 min; stronger effect = lower value | actives 0.32% (n = 360,000); in the data active = activity change below about -80%; inconclusive = mostly about -51% to -80%; also: % is scaled to controls: 0 for no effect and ±100 for the full control effect
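Single-point screen (50 µM final compound) in Neuro2A cells stimulated 20 min with 6 nM IGF at 37 deg C. After lysis, Ser473-phosphorylated Akt read by HTRF (ex 330 nm, em 615/665 nm) as the 665/615 ratio.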
BRCA1 expr up: increases BRCA1 expression; Potency, µM (titrated, usually from 46.1 µM), for inactives: top-dose activation, actives largely listed as activators; AID 624202; actives 1.1% (n = 380,000); MCF7-BRCA1-FFLuc reporter, luminescence, 48 h; response scale: scaled: vehicle 0%, 10 µM genistein 100%; also: potency is read from the fitted curve at half-maximal effect; nearly all actives have a fitted effect of over 80% in size
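Luminescence from a BRCA1-driven firefly luciferase in MCF7 cells was read after 48 h compound exposure at 37 C. Data normalized against DMSO and a 10microM genistein activation control, then curve-fitted across the titration.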
An asterisk follows results filed as active; i = inactive; u = inconclusive; x = not tested or not shown; [ ] = dose if it differs, or a comment. Rows were chosen to be rich in hits. Some 1.5% of all compounds tested hit in one or more screens of this group. Unless noted, calls follow the shape of the dose curve; as a rule, active = well fitted curve in the direction sought with a large enough effect; inconclusive = small, poorly fitted or top-dose-only effect, or another doubt; inactive = no such curve, though single readings can be large; an effect the other way counts as inactive or inconclusive.

SMILES	PINK1 modulator	TCR act	Akt phos inh	BRCA1 expr up
COc1ccc2[nH]c(=O)c(COC(=O)c3ccco3)cc2c1	-1%	-2%	-114%*	0%
O=C(NCc1ccco1)c1cc(-c2ccc(Cl)cc2)on1	5%[38.3 µM]	1%	i	35%
O=C(NCCNC(=O)c1ccc(Br)o1)c1ccc(Br)o1	2%	-6%	i	-2%
O=C(Nc1ccc2c(c1)OCCO2)C1CCCN1S(=O)(=O)c1ccc(Cl)cc1 (centres undefined)	-4%	7%	-111%*	0%
COc1ccccc1-c1ccnc(-n2ncc(C(=O)NCC3(N4CCOCC4)CCCC3)c2C)n1	1%	x	x	x
CC(C)n1nnnc1SCC(=O)N1N=C(c2cccs2)CC1c1cccs1 (centres undefined)	-1%	5%	i	13µM*
CCCCn1c(C(C)NC(=O)c2cccs2)nc2ccccc21 (centres undefined)	-3%	-2%	-103%*	-23%
CN(C)C(=S)c1ccc2ccccc2n1	-2%	-6%	-120%*	5%
CCn1cc(/C=N/NC(=O)c2ccc(C#N)cc2F)c2ccccc21	4%[38.3 µM]	x	i	-38%
Cc1cc(NCCCN)nc(-c2ccccc2O)n1	-3%	-5%	i	3.5µM*
CC(=O)NCCc1nc2cc(NC(=O)c3ccc([N+](=O)[O-])cc3)ccc2n1C	0%	12%	i	6.3µM*
Cc1cc(C(=O)NCc2cccs2)no1	-3%[38.3 µM]	3%	i	1%
Cc1ccc(NC(=O)CN(C)c2ccc(S(=O)(=O)N3CCN(C)CC3)cn2)cc1	-2%	1%	-102%*	-4%
COC(=O)c1cccc(NC(=O)CCc2cc(OC)c(OC)c(OC)c2)c1	1%	3%[46.1 µM]	i	9%
O=C1CC(N2CCN(c3nc4ccccc4s3)CC2)C(=O)N1Cc1cccs1 (centres undefined)	2%	-2%	-143%*	-10%
Cc1ccccc1C(=O)NC(C)c1nnc2n1CCN(Cc1ccccc1F)CC2 (centres undefined)	0%	x	x	x
Cc1ccc2cc(CN(C(=O)c3ccc4c(c3)OCO4)C3CC3)c(N(C)C)nc2c1	0%	x	x	x
COc1cccc2sc3cc(NCCCN4CCOCC4)ccc3c(=O)c12	-1%	-3%	i	10µM*
Cc1nc(NCc2ccco2)c(C#N)c2c1COC(C)(C)C2	0%	4%	i	-1%
CCn1c(SCC(O)c2ccccc2)nnc1-c1ccccc1 (centres undefined)	-1%	1%[46.1 µM]	i	11µM*
COc1ccc2c(c1)CCc1c(C(=O)N3CCOCC3)noc1-2	-4%[38.3 µM]	0%	i	2.8µM*
COc1ccc(-c2cccc3c2OC(CNC(=O)c2ccccc2-n2cccn2)C3)nn1 (centres undefined)	-1%	x	x	x
COc1cccc(CN2C(=O)c3ccccc3Sc3ccc(C(=O)NCCc4ccc(C)cc4)cc32)c1	1%	x	x	11%
COc1cccc(C(=O)N=c2sc3cc(S(C)(=O)=O)ccc3n2C)c1	15%	-9%	i	6.3µM*
Cc1cc(C)cc(CC(Cc2nc3ccccc3[nH]2)c2nc3ccccc3[nH]2)c1 (centres undefined)	16µM*	-7%	i	-73%
SMILES	PINK1 modulator	TCR act	Akt phos inh	BRCA1 expr up
c1ccc(-c2nc3ccccc3s2)nc1	2%	3%	i	8.9µM*
CCc1ccc(NC(=O)COc2ccc(F)cc2C(=O)c2cnn(-c3ccccc3)c2)cc1	5%	0%[46.1 µM]	i	-30%
CC1CC(=O)c2cnc(Nc3cccc(C(F)(F)F)c3)nc2C1 (centres undefined)	1%	-3%	-104%*	u
COc1cc(Cl)ccc1OCc1cc(C(=O)N2C[C@H]3CC[C@H]2C3)no1	-2%	-6%	i	11µM*
CCn1c(C)cc(/C=C2/NC(=O)N(c3ccccc3)C2=O)c1C	2%	3%	i	60%
CCC(c1ccccc1)c1nnc(NC(=O)c2ccco2)s1 (centres undefined)	1%	3%	i	58%
Cc1cc(C)nc(-c2cccc3c2OC(CNC(=O)c2ccc(Cn4nc(C)cc4C)cc2)C3)n1 (centres undefined)	0%	x	x	x
COc1ncc2nc(-c3cccs3)c(=O)n(-c3ccccc3)c2n1	2%	x	x	x
Cc1noc(NS(=O)(=O)c2ccc(NC(=O)Nc3ccc(Cl)c(Cl)c3)cc2)c1C	-1%	1%	-107%*	-2%
Fc1ccc(OCc2nnc(-c3ccccc3Br)o2)c(Cl)c1	9%	-4%	i	u
ON=Cc1cccn1-c1ccccc1	-1%[38.3 µM]	4%	i	15%
Cc1ccc(/C=N/N2CCN(c3ccccn3)CC2)o1	1%	3%	i	10µM*
OC1(c2ccc3c(c2)CN(Cc2ccccn2)CCO3)CCN(c2ccccc2F)CC1	1%	x	x	x
COc1ccc(NC(=O)CSCC(=O)Nc2sccc2C#N)cc1	2%	6%	i	-13%
CC1(C)CC(=O)C(C2C3=C(CC(C)(C)CC3=O)Oc3c(Br)cc(Br)cc32)=C(O)C1 (centres undefined)	22µM*	3%	i	-43%
COc1ccc(CCC(=O)Nc2sccc2C#N)cc1	7%	x	i	11µM*
COc1ccccc1-c1nnc(SCc2ccccn2)n1C	0%[38.3 µM]	x	i	0%
COC(=O)[C@H](Cc1ccccc1)NC(=O)NCc1cccs1	-7%[38.3 µM]	4%	-94%*	-25%
COc1cc(=O)n2c(c1C(=O)N(C)Cc1nonc1C)CCN(Cc1c(F)cccc1F)CC2	1%	x	x	x
COc1ccc(Cl)cc1N1C(=O)[C@@H]2C[C@H]1CN2Cc1nc2ccccc2nc1C	1%	x	x	x
CCOC(=O)c1cnc(SCc2cccc(C)c2)nc1N	1%	4%	i	10µM*
COCCn1c(=O)c(-c2cccs2)nc2cnc(OCc3ccccc3)nc21	3%	x	x	x
c1ccc(C(Cc2nc(-c3ccccn3)no2)c2ccccc2)cc1	1%	6%	i	53%
CN1CCCC1CCNc1ccc2c(=O)c3ccccc3oc2c1 (centres undefined)	4%	-4%	i	13µM*
Cc1cc(C(=O)CSc2nc3ccccc3c(=O)n2C)c(C)n1Cc1ccc2c(c1)OCO2	2%	x	-109%*	-71%
SMILES	PINK1 modulator	TCR act	Akt phos inh	BRCA1 expr up
COc1ccc(OC)c(CN2CCCC(n3cc(C(=O)N4CCCCC4)nn3)C2)c1 (centres undefined)	1%	x	x	x
COc1cc(-c2ccc(Cl)cn2)cc2c1OCCN(C(=O)c1ccccc1-n1cccn1)C2	2%	x	x	x
CCCCCc1c(CC)ncn1CCc1ccccc1OC	32µM*	x	i	-45%
CN1C(=O)CC(CC(=O)N2CCCCC2CCO)(c2cccc(F)c2)C1=O (centres undefined)	0%	x	x	x
COc1cccc(N2CCN(C(c3ccccn3)c3nnnn3C(C)(C)C)CC2)c1 (centres undefined)	-1%	-7%[46.1 µM]	-105%*	-24%
Cc1cnc(C)c(-c2cccc3c2OC(CNC(=O)/C=C/c2ccc(F)c(F)c2)C3)n1 (centres undefined)	6%	x	x	x
COC(=O)[C@@H]1CCCN1Cc1ccc2c(c1)CN(Cc1ccc3c(c1)CCCN3C)CCO2	0%	x	x	x
CC(C)C(=O)Nc1ccc2oc(-c3cc(F)c(F)cc3Cl)nc2c1	u	0%[46.1 µM]	i	2.8µM*
O=[N+]([O-])c1ccc(/C=N/N2CCCCC2)cc1	1%	4%	i	10µM*
S=C(N/N=C/c1ccc(Cl)cc1)N1CCOCC1	1%	0%[46.1 µM]	i	-50%
COc1ccc(-c2cc(C)cc3c2OC(CNC(=O)/C=C/c2ccncc2)C3)nn1 (centres undefined)	1%	x	x	x
Cc1cc(N2CCOCC2)nc(SCc2ccc(Cl)cc2Cl)n1	5%	1%	-110%*	-13%
COc1cc2c(NC3CCN(C(C)C)CC3)nc(N3CCCN(C)CC3)nc2cc1OCCCN1CCCC1	-1%	x	x	-61%
O=C(Nn1cnc2ccccc2c1=O)c1ccc(Br)cc1	0%	-1%	i	23%
